# In PubChem BioAssay (Tox21):
# Values joined by “and” are separate entries in the source; they are usually repeats but may differ in a detail not shown here. Equal entries are not always repeated. A number with no mark means an inactive call. Entries that show only a call come without a potency. Active and inactive are the calls of the source. Unless noted, calls come from the whole dose curve; as a rule, active = well fitted curve in the direction sought with a large enough effect in the repeat runs; inconclusive = weak or mixed curves; inactive = no such curve, though single readings can be large; an effect the other way counts as inactive or inconclusive.
# What was measured:
# [1] = molecular target: Estrogen receptor (Homo sapiens) (UniProt P03372); assay: qHTS assay to identify small molecule antagonists of the estrogen receptor alpha (ER-alpha) signaling pathway (AID 743069; active = well fitted curve in the direction sought with a large enough effect in the signal ratio in the repeat runs, not every such curve was filed as active; inconclusive = weak or mixed curves, or effect the other way; inactive = no such curve, though single readings can be large or run the other way; the % refers to the signal ratio; note: potency is the fitted concentration of half-maximal effect)
# Chain of Estrogen receptor (Homo sapiens) (P03372 whole entry, looked up): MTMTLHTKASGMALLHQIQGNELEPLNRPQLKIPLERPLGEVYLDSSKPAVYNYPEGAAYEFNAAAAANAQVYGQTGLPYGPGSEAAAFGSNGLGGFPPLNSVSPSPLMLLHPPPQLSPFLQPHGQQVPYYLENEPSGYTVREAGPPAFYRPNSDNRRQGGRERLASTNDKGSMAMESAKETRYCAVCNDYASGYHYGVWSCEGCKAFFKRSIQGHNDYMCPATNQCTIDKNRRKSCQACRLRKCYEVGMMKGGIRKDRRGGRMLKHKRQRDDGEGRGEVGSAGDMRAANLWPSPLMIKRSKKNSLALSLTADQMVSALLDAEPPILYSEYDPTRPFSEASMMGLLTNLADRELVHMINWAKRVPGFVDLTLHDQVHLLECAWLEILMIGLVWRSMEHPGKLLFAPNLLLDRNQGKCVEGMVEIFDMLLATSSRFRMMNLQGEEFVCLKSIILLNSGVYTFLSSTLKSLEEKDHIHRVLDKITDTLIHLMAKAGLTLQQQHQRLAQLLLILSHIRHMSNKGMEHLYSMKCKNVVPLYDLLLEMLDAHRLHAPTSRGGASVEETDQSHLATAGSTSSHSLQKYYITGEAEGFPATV
# In short: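 A 17beta-estradiol challenge was applied right after compound transfer to ER-alpha-UAS-bla HEK293 cells previously kept in charcoal-stripped serum. Plates stood 18 hr at 37C and 5% CO2; fluorescence was read following 2 hr FRET substrate loading at room temperature.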
# [2] = molecular target: Peroxisome proliferator-activated receptor gamma (Homo sapiens) (UniProt P37231); assay: qHTS assay to identify small molecule agonists of the peroxisome proliferator-activated receptor gamma (PPARg) signaling pathway (AID 743094; active = well fitted activation curve with a large enough effect in the signal ratio in the repeat runs, not every such curve was filed as active; inconclusive = weak or mixed curves, or effect the other way; inactive = no such curve, though single readings can be large or run the other way; the % refers to the signal ratio)
# Chain of Peroxisome proliferator-activated receptor gamma (Homo sapiens) (P37231 whole entry, looked up): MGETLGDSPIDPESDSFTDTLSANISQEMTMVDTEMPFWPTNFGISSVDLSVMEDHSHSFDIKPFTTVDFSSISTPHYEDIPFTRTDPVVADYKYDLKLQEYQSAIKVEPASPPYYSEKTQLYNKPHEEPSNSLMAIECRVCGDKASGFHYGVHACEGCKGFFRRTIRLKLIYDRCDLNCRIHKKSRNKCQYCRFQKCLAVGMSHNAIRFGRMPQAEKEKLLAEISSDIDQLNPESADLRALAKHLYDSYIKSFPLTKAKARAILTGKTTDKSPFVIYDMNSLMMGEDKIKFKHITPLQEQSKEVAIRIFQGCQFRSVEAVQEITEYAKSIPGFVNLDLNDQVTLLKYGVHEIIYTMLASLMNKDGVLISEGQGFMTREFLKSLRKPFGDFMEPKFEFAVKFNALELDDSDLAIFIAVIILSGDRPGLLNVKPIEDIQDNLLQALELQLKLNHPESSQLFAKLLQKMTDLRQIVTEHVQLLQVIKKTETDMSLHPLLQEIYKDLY
# In short: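 Fluorescence-based beta-lactamase readout in HEK293H PPARg UAS-bla cells after 17 h compound exposure (37C) and 1 h B/G FRET substrate incubation at room temperature.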
# [3] = molecular target: Bile acid receptor (Homo sapiens) (UniProt Q96RI1); assay: qHTS assay to identify small molecule agonists of the farnesoid-X-receptor (FXR) signaling pathway (AID 743220; active = well fitted activation curve with a large enough effect in the signal ratio in the repeat runs, not every such curve was filed as active; inconclusive = weak or mixed curves, or effect the other way; the % refers to the signal ratio)
# Chain of Bile acid receptor (Homo sapiens) (Q96RI1 whole entry, looked up): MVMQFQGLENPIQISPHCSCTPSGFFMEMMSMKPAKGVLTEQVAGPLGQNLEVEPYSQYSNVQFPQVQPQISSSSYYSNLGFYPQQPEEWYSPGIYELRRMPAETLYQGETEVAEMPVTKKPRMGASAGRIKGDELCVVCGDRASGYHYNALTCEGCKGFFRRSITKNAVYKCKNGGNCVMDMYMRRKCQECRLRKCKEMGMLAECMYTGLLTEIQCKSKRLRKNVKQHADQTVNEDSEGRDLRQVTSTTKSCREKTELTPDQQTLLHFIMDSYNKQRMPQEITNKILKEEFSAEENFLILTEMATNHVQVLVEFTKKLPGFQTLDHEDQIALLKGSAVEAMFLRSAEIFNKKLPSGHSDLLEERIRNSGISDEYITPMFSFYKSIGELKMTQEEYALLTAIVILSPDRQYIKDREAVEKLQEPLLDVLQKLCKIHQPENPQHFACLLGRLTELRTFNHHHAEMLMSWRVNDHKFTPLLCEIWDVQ
# In short: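 FXR-UAS-bla HEK 293T cells carrying a UAS-driven beta-lactamase reporter were plated for 5 h at 37C/5% CO2, then exposed to DMSO-dissolved Tox21 10K compounds for 16 h at 37C. A LiveBLAzer B/G FRET substrate was loaded for 2 h at room temperature before fluorescence reading.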
# [4] = qHTS assay for small molecule agonists of the antioxidant response element (ARE) signaling pathway (AID 743202; active = well fitted activation curve with a large enough effect in the signal ratio in the repeat runs, not every such curve was filed as active; inconclusive = weak or mixed curves, or effect the other way; inactive = no such curve, though single readings can be large or run the other way; the % refers to the signal ratio; note: potency is the fitted concentration of half-maximal effect)
# In short: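 Following a 16 h, 37 C exposure of reporter HepG2 cells (ARE-driven beta-lactamase, 2,000 cells/well) to compounds, FRET substrate was applied for 2 h at room temperature and fluorescence intensity recorded.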
# [5] = qHTS assay to identify small molecule agonists of the AP-1 signaling pathway (AID 1159526; calls by dose curve)
# [6] = molecular target: Androgen receptor (Homo sapiens) (UniProt P10275); assay: qHTS assay to identify small molecule agonists of the androgen receptor (AR) signaling pathway using the MDA cell line (AID 743040; note: nearly all actives have a fitted effect of over 20% in size)
# Chain of Androgen receptor (Homo sapiens) (P10275 whole entry, looked up): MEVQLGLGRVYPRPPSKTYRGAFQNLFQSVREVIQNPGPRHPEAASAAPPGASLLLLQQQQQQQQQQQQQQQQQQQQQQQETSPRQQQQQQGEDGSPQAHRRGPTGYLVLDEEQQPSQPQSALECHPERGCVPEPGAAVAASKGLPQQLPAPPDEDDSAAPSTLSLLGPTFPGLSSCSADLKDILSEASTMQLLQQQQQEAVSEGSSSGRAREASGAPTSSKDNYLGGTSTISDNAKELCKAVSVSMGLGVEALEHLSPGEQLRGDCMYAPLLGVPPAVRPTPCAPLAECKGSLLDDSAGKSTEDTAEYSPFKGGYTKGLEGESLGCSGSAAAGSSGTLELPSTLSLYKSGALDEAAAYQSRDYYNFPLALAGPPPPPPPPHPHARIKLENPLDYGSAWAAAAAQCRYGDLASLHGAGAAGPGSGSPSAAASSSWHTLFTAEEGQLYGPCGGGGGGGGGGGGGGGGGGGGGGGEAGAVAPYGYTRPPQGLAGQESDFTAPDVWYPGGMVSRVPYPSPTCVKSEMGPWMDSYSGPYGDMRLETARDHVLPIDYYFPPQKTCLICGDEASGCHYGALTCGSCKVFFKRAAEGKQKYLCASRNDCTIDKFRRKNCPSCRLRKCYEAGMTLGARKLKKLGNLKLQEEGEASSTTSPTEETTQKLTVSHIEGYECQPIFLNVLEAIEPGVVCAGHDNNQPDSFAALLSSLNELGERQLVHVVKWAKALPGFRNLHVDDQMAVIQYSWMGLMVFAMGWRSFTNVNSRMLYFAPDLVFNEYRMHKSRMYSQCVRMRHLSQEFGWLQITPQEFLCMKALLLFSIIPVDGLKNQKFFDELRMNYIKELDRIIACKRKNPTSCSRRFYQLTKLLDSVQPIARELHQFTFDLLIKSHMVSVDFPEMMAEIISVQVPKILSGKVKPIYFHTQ
# In short: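 Cell-based luciferase reporter: MDA-kb2, MMTV promoter (AR + GR response elements). 16 h compound exposure at 37C; ONE-Glo, 30 min RT, luminescence.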
# [7] = molecular target: Vitamin D3 receptor (Homo sapiens) (UniProt P11473); assay: qHTS assay to identify small molecule agonists of the vitamin D receptor (VDR) signaling pathway (AID 743222; calls by dose curve)
# Chain of Vitamin D3 receptor (Homo sapiens) (P11473 whole entry, looked up): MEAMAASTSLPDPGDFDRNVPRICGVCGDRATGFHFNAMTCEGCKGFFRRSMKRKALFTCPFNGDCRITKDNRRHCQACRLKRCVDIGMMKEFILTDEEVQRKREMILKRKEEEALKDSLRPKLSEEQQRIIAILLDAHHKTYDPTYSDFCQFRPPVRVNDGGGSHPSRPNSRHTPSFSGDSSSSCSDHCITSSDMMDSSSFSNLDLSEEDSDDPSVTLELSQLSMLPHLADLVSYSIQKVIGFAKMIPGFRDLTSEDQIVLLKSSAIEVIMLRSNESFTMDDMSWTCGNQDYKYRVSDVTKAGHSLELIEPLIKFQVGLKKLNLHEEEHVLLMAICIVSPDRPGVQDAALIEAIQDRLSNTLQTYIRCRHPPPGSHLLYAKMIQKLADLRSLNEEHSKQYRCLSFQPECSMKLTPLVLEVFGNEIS
# In short: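 Using LiveBLAzer B/G FRET detection, agonism was scored in VDR-bla cells exposed overnight (16 h, 37C) to DMSO-dissolved compounds; substrate incubation was 2 h at room temperature.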
# [8] = molecular target: Vitamin D3 receptor (Homo sapiens) (UniProt P11473); assay: qHTS assay to identify small molecule antagonists of the vitamin D receptor (VDR) signaling pathway (AID 743223; active = well fitted inhibition curve with a large enough effect in the signal ratio in the repeat runs, not every such curve was filed as active; inconclusive = weak or mixed curves, or effect the other way; inactive = no such curve, though single readings can be large or run the other way; the % refers to the signal ratio)
# In short: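 Beta-lactamase activity in VDR-bla cells is measured by FRET substrate fluorescence (2 h, room temperature) after cells spend 16 h at 37C with test compound and 3 nM final 1alpha,25-dihydroxyvitamin D3.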
# [9] = molecular target: Androgen receptor (Homo sapiens) (UniProt P10275); assay: qHTS assay to identify small molecule antagonists of the androgen receptor (AR) signaling pathway using the MDA cell line (AID 743042; note: potency is the fitted concentration of half-maximal effect; nearly all actives have a fitted effect of over 55% in size)
# In short: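 MDA-kb2 cells (human breast carcinoma, stably carrying an MMTV-luciferase reporter responsive to AR and GR) were plated at 3,000 cells/well and preincubated 5 hr at 37C, then given compound plus R1881 agonist for 16 h. ONE-Glo luminescence was read.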
# [10] = molecular target: Androgen receptor (Homo sapiens) (UniProt P10275); assay: qHTS assay to identify small molecule antagonists of the androgen receptor (AR) signaling pathway (AID 743035; active = well fitted inhibition curve with a large enough effect in the signal ratio in the repeat runs, not every such curve was filed as active; inconclusive = weak or mixed curves, or effect the other way; inactive = no such curve, though single readings can be large or run the other way; the % refers to the signal ratio; note: potency is the fitted concentration of half-maximal effect)
# In short: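 R1881 agonist challenge of a HEK293 UAS-beta-lactamase AR reporter line in the presence of compound (16 h, 37C); signal taken as FRET fluorescence after 2 h with LiveBLAzer B/G substrate at room temperature.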
# [11] = molecular target: Androgen receptor (Homo sapiens) (UniProt P10275); assay: qHTS assay to identify small molecule agonists of the androgen receptor (AR) signaling pathway (AID 743036; active = well fitted activation curve with a large enough effect in the signal ratio in the repeat runs, with a control signal flat, not every such curve was filed as active; inconclusive = weak or mixed curves, or effect the other way; inactive = no such curve, though single readings can be large or run the other way; the % refers to the signal ratio)
# In short: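 In this Tox21 qHTS, 2,000 HEK293 AR-bla cells per well were incubated with compounds for 16 h at 37C and 5% CO2. Fluorescence intensity was recorded 2 h after adding LiveBLAzer B/G FRET substrate at room temperature.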
# [12] = molecular target: Estrogen receptor (Homo sapiens) (UniProt P03372); assay: qHTS assay to identify small molecule agonists of the estrogen receptor alpha (ER-alpha) signaling pathway using the BG1 cell line (AID 743079); note: nearly all actives have a fitted effect of over 20% in size; note: potency is the fitted concentration of half-maximal effect
# [13] = molecular target: Glucocorticoid receptor (Homo sapiens) (UniProt P04150); assay: qHTS assay to identify small molecule antagonists of the glucocorticoid receptor (GR) signaling pathway (AID 720692; active = well fitted inhibition curve with a large enough effect in the signal ratio in the repeat runs, not every such curve was filed as active; inconclusive = weak or mixed curves, or effect the other way; inactive = no such curve, though single readings can be large or run the other way; the % refers to the signal ratio; note: potency is the fitted concentration of half-maximal effect)
# Chain of Glucocorticoid receptor (Homo sapiens) (P04150 whole entry, looked up): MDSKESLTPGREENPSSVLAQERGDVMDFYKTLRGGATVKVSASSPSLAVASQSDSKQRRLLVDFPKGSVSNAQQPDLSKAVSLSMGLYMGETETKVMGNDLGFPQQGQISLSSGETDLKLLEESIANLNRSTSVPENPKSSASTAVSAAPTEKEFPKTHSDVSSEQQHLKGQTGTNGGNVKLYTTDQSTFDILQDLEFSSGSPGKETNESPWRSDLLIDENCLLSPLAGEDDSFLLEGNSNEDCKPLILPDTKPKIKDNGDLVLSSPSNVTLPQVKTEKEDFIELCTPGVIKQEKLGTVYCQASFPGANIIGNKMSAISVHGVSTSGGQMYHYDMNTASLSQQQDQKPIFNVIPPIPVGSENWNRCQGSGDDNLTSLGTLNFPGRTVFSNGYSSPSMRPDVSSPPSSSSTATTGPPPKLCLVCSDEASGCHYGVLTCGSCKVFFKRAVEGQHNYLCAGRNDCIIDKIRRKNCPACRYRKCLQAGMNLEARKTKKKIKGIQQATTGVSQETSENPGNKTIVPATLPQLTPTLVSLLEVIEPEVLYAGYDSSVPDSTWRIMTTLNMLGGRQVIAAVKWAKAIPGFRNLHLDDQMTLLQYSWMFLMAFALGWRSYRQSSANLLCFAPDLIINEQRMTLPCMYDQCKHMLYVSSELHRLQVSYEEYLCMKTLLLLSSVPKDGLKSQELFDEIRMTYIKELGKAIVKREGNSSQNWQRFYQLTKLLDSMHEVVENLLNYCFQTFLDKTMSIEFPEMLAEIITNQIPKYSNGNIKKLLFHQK
# In short: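 Tox21 10K library screened in concentration-response for blockade of dexamethasone (5 nM final)-induced GRE-bla reporter activity in HeLa cells; 18 h treatment, fluorescence read.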
# [14] = molecular target: Nuclear receptor subfamily 1 group I member 2 (Rattus norvegicus) (UniProt Q9R1A7); assay: Rat pregnane X receptor (rPXR) activation by small molecules, qHTS assay (AID 1346983); conditions: rPXR luciferase reporter cells, One-Glo luminescence, 24 h; max activation: stronger effect = higher value; note: nearly all actives have a fitted effect of over 20% in size
# Chain of Nuclear receptor subfamily 1 group I member 2 (Rattus norvegicus) (Q9R1A7 whole entry, looked up): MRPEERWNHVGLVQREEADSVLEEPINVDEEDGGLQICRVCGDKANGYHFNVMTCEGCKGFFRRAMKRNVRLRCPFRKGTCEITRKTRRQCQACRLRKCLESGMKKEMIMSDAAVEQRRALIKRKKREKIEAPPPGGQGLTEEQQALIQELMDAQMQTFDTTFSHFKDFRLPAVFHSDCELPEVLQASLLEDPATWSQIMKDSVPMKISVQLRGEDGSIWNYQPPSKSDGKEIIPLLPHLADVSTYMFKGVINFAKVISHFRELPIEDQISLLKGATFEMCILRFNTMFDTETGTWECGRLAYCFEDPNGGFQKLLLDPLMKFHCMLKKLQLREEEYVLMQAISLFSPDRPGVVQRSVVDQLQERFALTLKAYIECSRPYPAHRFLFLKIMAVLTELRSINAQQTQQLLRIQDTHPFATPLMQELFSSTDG
# In short: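 Cell-based rPXR luciferase reporter assay, 2,000 cells per well, rested 5hr at 37 C before compound addition in DMSO, then 24 hr at 37 C. One-Glo reagent was added and luminescence read after 30 min at room temperature.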
# [15] = molecular target: Nuclear receptor subfamily 1 group I member 2 (Homo sapiens) (UniProt O75469); assay: CYP3A4 induction through human pregnane X receptor (PXR) by small molecules, qHTS assay (AID 1346984); note: nearly all actives have a fitted effect of over 40% in size
# In short: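 After 24 h at 37C with compound, DPX-2 cells (HepG2, co-transfected PXR response element and CYP3A4 promoter-luciferase) got 3uM final P450-Glo Luciferin-IPA for 3 h; One-Glo luminescence followed.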
# [16] = molecular target: Peroxisome proliferator-activated receptor gamma (Homo sapiens) (UniProt P37231); assay: qHTS assay to identify small molecule antagonists of the peroxisome proliferator-activated receptor gamma (PPARg) signaling pathway (AID 743191; calls by dose curve; note: nearly all actives have a fitted effect of over 30% in size; note: potency is the fitted concentration of half-maximal effect)
# In short: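 GeneBLAzer PPARg UAS-bla HEK293H cells carrying a UAS-driven beta-lactamase reporter were plated at 3000 cells/well, preincubated 5 h at 37C, then given compound for 17 h at 37C; LiveBLAzer B/G FRET substrate was read after 1 h at room temperature.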
compound,measurement,setting,value
O=[N+]([O-])c1c(Cl)c(Cl)cc(Cl)c1Cl,Potency,[1],inactive
same,Potency,[2],inactive
CCC(C)=O,outcome,[3],inactive
CC1COC(Cn2cncn2)(c2ccc(Oc3ccc(Cl)cc3)cc2Cl)O1 (configuration not stated),Potency,[4],1.93 µM (active)
same,outcome,[3],inactive
same,outcome,[5],inactive
CCCCC(CC)COC(=O)c1ccc(C(=O)OCC(CC)CCCC)cc1 (configuration not stated),outcome,[3],inactive
Cc1cc(C(C)(C)c2ccc(O)c(C)c2)ccc1O,Potency,[6],inactive
same,Potency,[4],9.23 µM (active)
same,outcome,[3],inactive
same,outcome,[7],inactive
same,outcome,[8],inactive
Cc1ccc(N(SC(F)(Cl)Cl)S(=O)(=O)N(C)C)cc1,Potency,[6],inactive
same,Potency,[9],8.63 µM (active)
ClC1=C(Cl)[C@]2(Cl)[C@@H]3[C@@H](Cl)[C@H]4O[C@H]4[C@@H]3C1(Cl)C2(Cl)Cl,Potency,[1],inactive
same,Potency,[2],inactive
same,outcome,[7],inactive
same,outcome,[8],inactive
CCOC(=O)C(O)(c1ccc(Cl)cc1)c1ccc(Cl)cc1,Potency,[10],19.5 µM (active)
same,Potency,[11],inactive
same,Potency,[6],inactive
same,Potency,[9],19.5 µM (active) and 68.6 µM (active)
same,Potency,[1],55.5 µM [cytotoxic] (active) and 54.9 µM [inhibitor] (active)
same,Potency,[2],inactive
same,outcome,[7],inactive
Nc1ccc([N+](=O)[O-])cc1,Potency,[10],43.6 µM (active)
same,Potency,[6],inactive
same,outcome,[7],inactive
COc1cc(OC)c(OC)cc1C=O,Potency,[6],inactive
same,Potency,[12],inactive
O=C1C(I)=CC(=C(c2cc(I)c(O)c(I)c2)c2ccccc2C(=O)O)C=C1I,Potency,[13],16.9 µM (active) and 8.49 µM (active)
same,Potency,[1],7.56 µM [inconclusive] (active)
same,Potency,[12],inactive
same,outcome,[7],inactive
same,outcome,[5],inactive
same,max activation,[14],-1.41%
same,Potency,[15],inactive
CNC(=O)Oc1cc(C)c(SC)c(C)c1,outcome,[5],inactive
OCC(c1ccc(Cl)cc1)c1ccc(Cl)cc1,outcome,[3],inactive
same,outcome,[7],inactive
c1ccc2c(c1)Sc1ccccc1N2CC1CN2CCC1CC2 (configuration not stated),Potency,[13],21.3 µM (active)
C[C@]12CC[C@@H](O)C[C@@H]1CC[C@@H]1[C@@H]2CC[C@]2(C)C(=O)CC[C@@H]12,outcome,[5],inactive
O=C(Nc1ccccc1-c1ccc(Cl)cc1)c1cccnc1Cl,Potency,[1],inactive
same,Potency,[12],inactive
same,Potency,[2],inactive
same,Potency,[16],51.9 µM (active)
CCN(CC)C(=O)Cl,outcome,[5],inactive
Brc1ccc(-c2ccccc2)cc1,Potency,[13],inactive
CN1CSC(=S)N(C)C1,Potency,[12],inactive
same,Potency,[16],inactive
same,outcome,[3],inactive
same,outcome,[8],inactive
O=C(O)C(c1ccc(Cl)cc1)c1ccc(Cl)cc1,outcome,[8],inactive
Cc1cccc(C)c1[N+](=O)[O-],Potency,[13],inactive
COc1ccc(C(c2ccc(OC)cc2)C(Cl)(Cl)Cl)cc1,Potency,[1],43.4 µM [inconclusive] (active)
same,Potency,[12],4.97 µM (active)
CCc1cccc(C)c1N,Potency,[13],inactive
same,outcome,[8],inactive
Clc1ccccc1-c1ccccc1Cl,Potency,[4],inactive
same,outcome,[7],inactive
CO/C=C(/C(=O)OC)c1ccccc1Oc1cc(Oc2ccccc2C#N)ncn1,Potency,[6],inactive
same,Potency,[9],6.83 µM (active)
